We go through 14 molecules from PubChem BioAssay (Tox21).

Where “and” joins values, the source holds several entries; their conditions need not be identical. Equal values may be shown once. A structure can be active in one record and inactive in another. Calls of active or inactive are those of the source. Unless noted, calls come from the whole dose curve; as a rule, active = well fitted curve in the direction sought with a large enough effect in the repeat runs; inconclusive = weak or mixed curves; inactive = no such curve, though single readings can be large; an effect the other way counts as inactive or inconclusive.

A short description of test [1]: qHTS assay to identify small molecule antagonists of the thyroid receptor (TR) signaling pathway - cell viability counter screen (AID 743064). Note: nearly all actives have a fitted effect of over 50% in size. Note: potency is the fitted concentration of half-maximal effect. The essentials:
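Fluorescence from CellTiter-Fluor, added after 23.5 h exposure at 37 °C, reported viability of GH3.TRE-Luc cells co-treated with compound and 1 nM T3. Measured in the same wells as the luciferase TR readout.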

Test [2] in a line: qHTS assay to identify small molecule antagonists of the thyroid receptor (TR) signaling pathway (AID 743065). Note: nearly all actives have a fitted effect of over 55% in size. Note: potency is the fitted concentration of half-maximal effect. In a few lines:
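GH3.TRE-Luc rat pituitary cells (two TREs driving luciferase) were dosed with compound, then stimulated with 1 nM T3 (final) for 23.5 h at 37 C. ONE-Glo luminescence was the read-out, with CellTiter-Fluor fluorescence as the cytotoxicity counter-screen.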

Test [3] relates to thyroid hormone receptor (rat, GH3 cells). Kind of test: qHTS assay to identify small molecule agonists of the thyroid receptor (TR) signaling pathway (AID 743066; calls by dose curve).
The nature of test [4]: qHTS assay to identify small molecule antagonists of the estrogen receptor alpha (ER-alpha) signaling pathway - cell viability counter screen (AID 743074; calls by dose curve;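 note: HEK293 cells carrying ER-alpha-UAS-bla reporter stimulated with 17beta-estradiol; nearly all actives have a fitted effect of over 45% in size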; note: potency is the fitted concentration of half-maximal effect).
The target in test [5] is Estrogen receptor (Homo sapiens) (UniProt P03372). Nature of the test: qHTS assay to identify small molecule agonists of the estrogen receptor alpha (ER-alpha) signaling pathway (AID 743075; calls by dose curve;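 note: HEK293 GripTite cells with ER-alpha and UAS-driven beta-lactamase reporter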; note: potency is the fitted concentration of half-maximal effect).
Test [6] shares this target. Nature of the test: qHTS assay to identify small molecule agonists of the estrogen receptor alpha (ER-alpha) signaling pathway using the BG1 cell line (AID 743079). Note: nearly all actives have a fitted effect of over 20% in size.
Test [7] can be described thus: qHTS assay to identify small molecule antagonists of the estrogen receptor alpha (ER-alpha) signaling pathway using the BG1 cell line (AID 743080; calls by dose curve;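 note: BG1 cells stimulated with 17beta-estradiol alongside compound; nearly all actives have a fitted effect of over 25% in size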; note: potency is the fitted concentration of half-maximal effect). The essentials:
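Endogenous full-length ER-alpha in BG1-Luc-4E2 cells drives a stably integrated 4×ERE luciferase gene; compounds were tested against 17beta-estradiol over 21.5 h, with luminescence and multiplexed viability fluorescence recorded.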

Another test has as its target Aromatase (Homo sapiens) (UniProt P11511). Kind of test: qHTS assay to identify aromatase inhibitors (AID 743083). Note: nearly all actives have a fitted effect of over 55% in size. Note: potency is the fitted concentration of half-maximal effect.
A short description of test [8]: qHTS assay to identify aromatase inhibitors - cell viability counter screen (AID 743084).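 Note: cells stimulated with testosterone during compound exposure; nearly all actives have a fitted effect of over 55% in size.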 Note: potency is the fitted concentration of half-maximal effect.
Test [9] addresses Aryl hydrocarbon receptor (Homo sapiens) (UniProt P35869). Kind of test: qHTS assay to identify small molecule that activate the aryl hydrocarbon receptor (AhR) signaling pathway (AID 743085).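 For activation: HG2L7.5c1 human HepG2 liver cells with stably integrated DRE-driven firefly reporter; series mostly up to about 70 µM.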 Note: nearly all actives have a fitted effect of over 15% in size. Note: potency is the fitted concentration of half-maximal effect. The essentials:
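Cell line HG2L7.5c1 (human hepatoma, 20× DRE-luc). Plated, 5 h 37C, compound/DMSO added, 24 h 37C. CellTiter-Fluor 30 min 37C → fluorescence; then ONE-Glo 30 min RT → luminescence.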

The target in test [10] is Peroxisome proliferator-activated receptor gamma (Homo sapiens) (UniProt P37231). Nature of the test: qHTS assay to identify small molecule agonists of the peroxisome proliferator-activated receptor gamma (PPARg) signaling pathway (AID 743094; active = well fitted activation curve with a large enough effect in the signal ratio in the repeat runs, not every such curve was filed as active; inconclusive = weak or mixed curves, or effect the other way; inactive = no such curve, though single readings can be large or run the other way; the % refers to the signal ratio; note: potency is the fitted concentration of half-maximal effect). In a few lines: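 Agonism was assessed in a beta-lactamase reporter system, HEK293H cells with a stably integrated UAS-bla construct under PPARg control; the 17 h treatment at 37C preceded a 1 h room-temperature FRET substrate read.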

The nature of test [11]: qHTS assay to identify small molecule antagonists of the peroxisome proliferator-activated receptor gamma (PPARg) signaling pathway - cell viability counter screen (AID 743194). Note: nearly all actives have a fitted effect of over 55% in size. Note: potency is the fitted concentration of half-maximal effect. The essentials: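 Cytotoxicity counter screen in PPARg-bla HEK293H cells, same wells as reporter assay. Compounds plus 50 nM rosiglitazone (final) for 17 h at 37 C, then viability read by CellTiter-Glo luminescence.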

Test [12] in a line: qHTS assay for small molecule agonists of the antioxidant response element (ARE) signaling pathway - cell viability counter screen (AID 743203; calls by dose curve; note: nearly all actives have a fitted effect of over 55% in size; note: potency is the fitted concentration of half-maximal effect). The essentials: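 ATP content via CellTiter-Glo luminescence served as the viability measure. Cells: ARE-bla HepG2, 2,000 per well. Exposure: 16 hrs, 37C/5% CO2.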
Test [13] is described as follows: qHTS assay for small molecule activators of the heat shock response signaling pathway - cell viability counter screen (AID 743209). Note: nearly all actives have a fitted effect of over 50% in size. Note: potency is the fitted concentration of half-maximal effect. In a few lines: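 Compounds dissolved in DMSO were added to overnight-plated HSE-bla HeLa cells and left 5 h at 37 C. Cell viability was quantified by luminescence using CellTiter-Glo.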
Test [14] has as its target Estrogen receptor (Homo sapiens) (UniProt P03372). Kind of test: qHTS assay to identify small molecule antagonists of the estrogen receptor alpha (ER-alpha) signaling pathway (AID 743069; active = well fitted curve in the direction sought with a large enough effect in the signal ratio in the repeat runs, not every such curve was filed as active; inconclusive = weak or mixed curves, or effect the other way; inactive = no such curve, though single readings can be large or run the other way; the % refers to the signal ratio; note: potency is the fitted concentration of half-maximal effect). The essentials:
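Beta-lactamase FRET fluorescence is read after 2 hr at room temperature with LiveBLAzer B/G substrate. Before that, ER-alpha-bla HEK293 cells sit 4 hr after plating, then receive compound plus 17beta-estradiol and incubate 18 hr at 37C.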

Test [15] can be described thus: qHTS assay to identify small molecule antagonists of the estrogen receptor alpha (ER-alpha) signaling pathway using the BG1 cell line - cell viability counter screen (AID 743081).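 Note: compound given together with 17beta-estradiol as the ER stimulus; nearly all actives have a fitted effect of over 45% in size.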 Note: potency is the fitted concentration of half-maximal effect.
A short description of test [16]: qHTS assay to identify small molecule that activate the aryl hydrocarbon receptor (AhR) signaling pathway - cell viability counter screen (AID 743086). Note: nearly all actives have a fitted effect of over 45% in size. Note: potency is the fitted concentration of half-maximal effect. The essentials: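 HepG2-AhR-luc (HG2L7.5c1) cells, 4000/well, treated 24 h at 37 C with compound; viability measured as CellTiter-Fluor fluorescence after 30 min in the same wells as the luciferase read.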
In test [17] the target is Peroxisome proliferator-activated receptor gamma (Homo sapiens) (UniProt P37231). Kind of test: qHTS assay to identify small molecule antagonists of the peroxisome proliferator-activated receptor gamma (PPARg) signaling pathway (AID 743191; calls by dose curve; note: series mostly up to about 63 µM; nearly all actives have a fitted effect of over 30% in size). The essentials: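 GeneBLAzer PPARg UAS-bla HEK293H cells, 5 h post-plating, exposed to compounds 17 h at 37C. LiveBLAzer B/G FRET substrate added for 1 h at room temperature; beta-lactamase reporter read by fluorescence intensity.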

Test [18] is described as follows: qHTS assay for small molecule agonists of the antioxidant response element (ARE) signaling pathway (AID 743202; active = well fitted activation curve with a large enough effect in the signal ratio in the repeat runs, not every such curve was filed as active; inconclusive = weak or mixed curves, or effect the other way; inactive = no such curve, though single readings can be large or run the other way; the % refers to the signal ratio). The essentials:
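HepG2 ARE-bla reporter line, 2,000 cells/well; 5 h preincubation 37 C/5% CO2; compound (DMSO) 16 h 37 C; B/G FRET substrate 2 h RT; fluorescence intensity.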

Test [19] in a line: qHTS assay for small molecule activators of the heat shock response signaling pathway (AID 743210; active = well fitted activation curve with a large enough effect in the signal ratio in the repeat runs, with a control signal flat, not every such curve was filed as active; inconclusive = weak or mixed curves; the % refers to the signal ratio; note: series mostly up to about 63 µM). The essentials: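 Beta-lactamase reporter read-out: FRET substrate fluorescence after 2.5 h at RT, following 5 h compound treatment at 37 C of HeLa cells carrying HSE-driven bla reporter; quantitative HTS format.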

Aromatase (Homo sapiens), sequence (P11511 whole entry, looked up): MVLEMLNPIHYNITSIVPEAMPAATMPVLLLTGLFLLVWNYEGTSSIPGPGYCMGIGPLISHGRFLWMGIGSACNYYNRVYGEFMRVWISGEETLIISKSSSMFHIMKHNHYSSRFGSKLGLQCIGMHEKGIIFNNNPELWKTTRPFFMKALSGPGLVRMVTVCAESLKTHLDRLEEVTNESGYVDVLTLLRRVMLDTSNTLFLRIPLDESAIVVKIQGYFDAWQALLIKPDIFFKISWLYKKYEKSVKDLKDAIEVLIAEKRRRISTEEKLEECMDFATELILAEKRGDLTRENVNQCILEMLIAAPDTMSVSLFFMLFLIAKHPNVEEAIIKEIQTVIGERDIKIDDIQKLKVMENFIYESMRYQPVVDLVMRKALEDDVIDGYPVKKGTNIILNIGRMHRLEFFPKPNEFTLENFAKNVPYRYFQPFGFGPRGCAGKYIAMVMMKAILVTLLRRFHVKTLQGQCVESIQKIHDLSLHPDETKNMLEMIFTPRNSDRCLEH
Aryl hydrocarbon receptor (Homo sapiens), sequence (P35869 whole entry, looked up): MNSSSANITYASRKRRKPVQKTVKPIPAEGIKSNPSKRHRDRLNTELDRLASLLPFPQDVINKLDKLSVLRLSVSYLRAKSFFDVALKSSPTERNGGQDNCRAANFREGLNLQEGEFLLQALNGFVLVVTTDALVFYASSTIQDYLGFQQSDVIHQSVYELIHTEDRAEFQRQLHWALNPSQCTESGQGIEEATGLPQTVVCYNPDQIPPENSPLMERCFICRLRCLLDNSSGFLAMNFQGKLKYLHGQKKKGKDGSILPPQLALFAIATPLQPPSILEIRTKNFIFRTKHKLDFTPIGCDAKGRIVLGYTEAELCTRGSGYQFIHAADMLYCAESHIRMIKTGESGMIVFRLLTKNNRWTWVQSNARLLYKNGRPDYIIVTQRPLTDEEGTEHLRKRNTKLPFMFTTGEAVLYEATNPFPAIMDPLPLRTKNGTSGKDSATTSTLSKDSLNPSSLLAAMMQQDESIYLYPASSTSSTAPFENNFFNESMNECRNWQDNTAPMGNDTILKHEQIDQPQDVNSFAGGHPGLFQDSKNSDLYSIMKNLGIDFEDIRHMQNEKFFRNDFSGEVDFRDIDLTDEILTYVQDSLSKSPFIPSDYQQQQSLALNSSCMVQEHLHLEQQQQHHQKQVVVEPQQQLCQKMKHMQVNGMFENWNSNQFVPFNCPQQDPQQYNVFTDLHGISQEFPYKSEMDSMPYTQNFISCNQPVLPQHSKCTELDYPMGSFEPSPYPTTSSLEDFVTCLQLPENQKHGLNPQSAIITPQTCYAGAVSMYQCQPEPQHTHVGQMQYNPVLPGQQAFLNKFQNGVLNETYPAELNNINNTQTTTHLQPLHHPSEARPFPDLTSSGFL
Peroxisome proliferator-activated receptor gamma (Homo sapiens), sequence (P37231 whole entry, looked up): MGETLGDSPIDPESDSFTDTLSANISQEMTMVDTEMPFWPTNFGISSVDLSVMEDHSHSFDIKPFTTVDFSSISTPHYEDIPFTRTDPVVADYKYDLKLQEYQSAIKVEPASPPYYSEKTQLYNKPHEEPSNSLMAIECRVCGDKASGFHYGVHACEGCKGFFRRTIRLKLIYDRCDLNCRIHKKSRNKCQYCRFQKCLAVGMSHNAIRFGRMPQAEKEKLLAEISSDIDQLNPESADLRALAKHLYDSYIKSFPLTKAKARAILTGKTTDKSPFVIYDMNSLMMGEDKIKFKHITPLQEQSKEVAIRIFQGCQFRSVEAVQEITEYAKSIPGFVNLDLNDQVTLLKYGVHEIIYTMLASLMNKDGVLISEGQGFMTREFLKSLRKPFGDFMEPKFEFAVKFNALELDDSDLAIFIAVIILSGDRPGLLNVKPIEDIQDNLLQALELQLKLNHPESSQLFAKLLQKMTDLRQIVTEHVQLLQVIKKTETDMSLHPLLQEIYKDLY
Estrogen receptor (Homo sapiens), sequence (P03372 whole entry, looked up): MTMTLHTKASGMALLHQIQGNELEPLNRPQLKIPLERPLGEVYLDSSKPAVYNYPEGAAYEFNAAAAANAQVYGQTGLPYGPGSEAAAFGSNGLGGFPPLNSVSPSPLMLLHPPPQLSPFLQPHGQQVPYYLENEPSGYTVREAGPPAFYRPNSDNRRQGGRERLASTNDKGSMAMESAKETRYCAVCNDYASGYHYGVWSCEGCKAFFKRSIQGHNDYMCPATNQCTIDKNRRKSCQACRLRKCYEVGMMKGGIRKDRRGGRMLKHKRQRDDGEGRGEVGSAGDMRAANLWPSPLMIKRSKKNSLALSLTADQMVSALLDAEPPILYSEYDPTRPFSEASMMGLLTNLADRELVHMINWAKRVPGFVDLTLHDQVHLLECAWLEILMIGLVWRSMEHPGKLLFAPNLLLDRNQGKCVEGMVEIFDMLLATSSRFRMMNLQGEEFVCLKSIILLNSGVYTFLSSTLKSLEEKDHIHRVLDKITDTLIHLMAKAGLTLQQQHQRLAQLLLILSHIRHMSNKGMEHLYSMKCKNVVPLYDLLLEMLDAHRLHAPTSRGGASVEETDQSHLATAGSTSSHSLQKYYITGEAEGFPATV

`CCCCCCCCCCC[C@@H](C[C@@H]1OC(=O)[C@H]1CCCCCC)OC(=O)[C@H](CC(C)C)NC=O`: the Potency entry in test [1], in test [2], in test [4], in [5], in [6] and in test [7] was “inactive” in each case. The Potency result (in the test with Aromatase (Homo sapiens); in [8]; in test [9]; in test [10]; in [11]; in test [12]) was “inactive” throughout. For the same molecule, in test [13], the Potency entry is “inactive”. In addition, in test [3], the result was inactive.
Consider `C=Cc1ccccc1C=C`, for which the Potency entry in test [1], in test [2], in test [14], in test [5], in test [6] and in [7] was “inactive” throughout. Besides, the Potency entry (in test [15]; with Aromatase (Homo sapiens); in test [8]; in test [9]; in test [16]; in [10]) was “inactive” each time. The Potency result in [17], in [11], in test [18], in [12], in test [13] and in test [19] was “inactive” in each case. The call in test [3] was inactive.
In the case of `Clc1nnc(Cl)c2ccccc12`, the Potency result in test [1], in test [2], in test [14], in test [4], in [5] and in [6] was “inactive” each time. Further, the Potency entry (in the test with Aromatase (Homo sapiens); in test [8]; in test [16]; in test [10]; in test [11]; in [12]) was “inactive” in each case. Further, the call in [3] was inactive.
Regarding `Nc1nc(N)nc(-c2cc(Cl)ccc2Cl)n1`, the Potency entry in test [1], in test [2], in test [4], in test [15], in [8] and in test [16] was “inactive” each time. For the same molecule, the Potency result in [11], in test [12], in test [13] and in test [19] was “inactive” in each case. Besides, the outcome in test [3] was inactive.
As for `CCCCCCCCCCCCCC[N+](C)(C)Cc1ccccc1`, the Potency is 11.9 µM (active) and 13.9 µM (active) in test [1]; 21.3 µM (active) and 22.2 µM (active) in test [4]; 26.6 µM (active) in test [7]; 29.8 µM (active) and 13.9 µM (active) with Aromatase (Homo sapiens); “inactive and 24.7 µM (active)” in [8]; 69.6 µM (active) in test [16]. Also, the Potency is 22.2 µM (active) and 29.8 µM (active) in test [11]; 69.6 µM (active) in test [12]; 44.3 µM (active) and 26.6 µM (active) in test [13]. In addition, in test [3], the call was inactive. In addition, the Potency result in test [5], in test [15] and in test [9] was “inactive” each time.
For the molecule `CN(C)c1ccc(C(=C2C=CC(=[N+](C)C)C=C2)c2ccc(N(C)C)cc2)cc1`, the Potency in [1] is 1.88 µM (active) and 859 nM (active) and 8.63 µM (active); in test [2], 1.33 µM (active) and 431 nM (active) and 545 nM (active); in test [14], 34.7 µM [cytotoxic] (active); in test [4] it was 10.7 µM (active) and 8.67 µM (active) and 24.5 µM (active); in test [5], 3.07 µM [inconclusive] (active); in test [7], 2.42 µM (active) and 3.86 µM (active). Further, the Potency in [15] was 13.3 µM (active) and 12.1 µM (active) and 24.3 µM (active); in the test with Aromatase (Homo sapiens) it was 2.98 µM (active) and 608 nM (active) and 864 nM (active); in [8] it was 10.6 µM (active) and 3.05 µM (active) and 7.7 µM (active); in [9], 2.42 µM (active); in test [16] it was 9.44 µM (active) and 19.2 µM (active) and 24.3 µM (active); in test [11], 1.94 µM (active) and 1.95 µM (active) and 5.96 µM (active). Further, the Potency in test [12] is 9.64 µM (active) and 10.9 µM (active) and 11.9 µM (active); in [13], 1.73 µM (active) and 4.36 µM (active) and 6.68 µM (active).
Regarding `CCCCCCCCCCCCCCCC[N+](C)(C)CC`, the Potency is 5.96 µM (active) and 15.4 µM (active) in test [1]; 4.22 µM (active) and 6.13 µM (active) in test [2]; 19 µM (active) and 55.1 µM (active) in [4]; 54.6 µM (active) in test [15]; 9.44 µM (active) and 8.66 µM (active) in the test with Aromatase (Homo sapiens); 21.1 µM (active) and 48.7 µM (active) in [8]. The Potency in [16] was 18.8 µM (active) and 48.7 µM (active); in [11], 17.4 µM (active) and 26.6 µM (active); in test [12], 54.6 µM (active); in [13], 39 µM (active) and 23.7 µM (active). Also, the Potency entry in [5] is “inactive”.
On to `CN1CCN2c3ccccc3Cc3ccccc3C2C1` (stereo not given), for which the Potency in [1] was 26.6 µM (active); in [2] it was 23.7 µM (active); in [4], 23.9 µM (active); in test [15], 26.6 µM (active). Also, the Potency entry (in test [5]; with Aromatase (Homo sapiens); in test [8]; in test [9]; in test [16]; in test [11]) was “inactive” each time. The Potency entry in test [12], in [13] and in test [19] was “inactive” in each case.
With `CCc1oc2ccccc2c1C(=O)c1cc(I)c(O)c(I)c1`, the Potency was 29.8 µM (active) in test [1]; 21.1 µM (active) in test [2]; 0.952 µM (active) in [10]; 13.3 µM (active) in [11]; 26.6 µM (active) in [12]. In addition, in test [3], the molecule was classed as inactive. Besides, the Potency entry in test [5], in [15], in [8], in test [16] and in test [13] was “inactive” each time.
As to `OCCN1CCN(CCCN2c3ccccc3Sc3ccc(C(F)(F)F)cc32)CC1`, the Potency was 6.68 µM (active) in [1], 6.68 µM (active) in test [2] and 29.8 µM (active) in [12]. In addition, the Potency entry in [14], in test [4], in test [5], in test [6], in test [7] and in test [15] was “inactive” each time. Also, the Potency entry in test [9], in test [13] and in test [19] was “inactive” throughout.
`CCCCCCC1CCCC(=O)O1` (stereo not given): the Potency entry in test [1], in test [2], in test [4], in test [15], in test [16] and in test [11] was “inactive” throughout. The Potency entry in test [18], in [12], in test [13] and in [19] was “inactive” throughout. In test [3], the outcome was inactive.
For the molecule `Sc1nc2ccccc2s1`, the Potency result in test [1], in test [2], in test [4], in test [15], in test [8] and in [16] was “inactive” in each case. Also, the Potency result in [11], in test [18] and in test [13] was “inactive” each time. The molecule was classed as inactive in [3].
Regarding `Cc1ccc(N/N=c2\c(=O)cc/c(=N\Nc3ccc(S(=O)(=O)O)cc3)c2=O)c(C)c1`, the Potency in test [1] was 61.1 µM (active); in test [15], 54.5 µM (active); in test [8] it was 27.3 µM (active); in test [9] it was 8.63 µM (active). For the same molecule, in test [3], the result was inactive. Further, the Potency result (in test [14]; in test [4]; in test [5]; in test [6]; in test [7]; with Aromatase (Homo sapiens)) was “inactive” each time. The Potency entry in test [10], in test [11] and in [13] was “inactive” each time.
As for `CCCCCCCCCCCCOCCOCCOCCOCCOCCOCCOCCOCCOCCO`, the Potency was 9.44 µM (active) in test [1]; 8.41 µM (active) in [2]; 10.7 µM (active) in [4]; 5.96 µM (active) in [7]; 23.7 µM (active) in test [15]; 10.6 µM (active) with Aromatase (Homo sapiens). In addition, the Potency in test [13] was 29.8 µM (active). The Potency result in [5] and in test [8] was “inactive” in each case.
